PubChem BioAssay (Tox21)
“And” between values parts separate entries of the source, which are not always exact repeats. Equal entries are not always repeated. Results filed as inconclusive are left out. The source made the active and inactive calls. Unless noted, calls come from the whole dose curve; as a rule, active = well fitted curve in the direction sought with a large enough effect in the repeat runs; inconclusive = weak or mixed curves; inactive = no such curve, though single readings can be large; an effect the other way counts as inactive or inconclusive. Positions of bridges follow the written chain, without caps; N, C: chain ends. Non-standard residues stand in square brackets, D forms with d. Residues, ends and D or L forms follow the SMILES beside them. *: point of attachment. X2 = CC[C@H](C)CCCCC(=O)*; Dab = NCC[C@H](N)C(=O)O

Experiments:
[1] = qHTS assay to identify small molecule antagonists of the glucocorticoid receptor (GR) signaling pathway - cell viability counter screen (AID 720693); note: nearly all actives have a fitted effect of over 55% in size; note: potency is the fitted concentration of half-maximal effect
[2] = qHTS assay for identifying genotoxic compounds that show differential cytotoxicity against isogenic chicken DT40 cell lines with known DNA damage response pathways - wild type cell line (AID 743012); note: nearly all actives have a fitted effect of over 60% in size; note: potency is the fitted concentration of half-maximal effect
How it was run: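 Wild-type DT40 cells (300/well) exposed to compounds for 40 hours at 37 C/5% CO2. Viability read by CellTiter-Glo luminescence after 30 min at room temperature.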

[3] = qHTS assay for identifying genotoxic compounds that show differential cytotoxicity against isogenic chicken DT40 cell lines with known DNA damage response pathways - Rev3 mutant cell line (AID 743014); note: nearly all actives have a fitted effect of over 55% in size; note: potency is the fitted concentration of half-maximal effect
[4] = qHTS assay for identifying genotoxic compounds that show differential cytotoxicity against isogenic chicken DT40 cell lines with known DNA damage response pathways - Rad54/Ku70 mutant cell line (AID 743015); note: nearly all actives have a fitted effect of over 60% in size; note: potency is the fitted concentration of half-maximal effect
[5] = qHTS assay to identify small molecule antagonists of the androgen receptor (AR) signaling pathway using the MDA cell line - cell viability counter screen (AID 743041; note: nearly all actives have a fitted effect of over 45% in size; note: potency is the fitted concentration of half-maximal effect)
How it was run: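 R1881-driven MDA-kb2 AR-luc cells, 3,000/well, were dosed with library compounds for 16 h; cell health came from CellTiter-Fluor fluorescence in the reporter wells.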

[6] = qHTS assay to identify small molecule antagonists of the androgen receptor (AR) signaling pathway - cell viability counter screen (AID 743033; note: nearly all actives have a fitted effect of over 45% in size)
[7] = target: Androgen receptor (Homo sapiens) (UniProt P10275); test: qHTS assay to identify small molecule antagonists of the androgen receptor (AR) signaling pathway (AID 743035; active = well fitted inhibition curve with a large enough effect in the signal ratio in the repeat runs, not every such curve was filed as active; the % refers to the signal ratio; note: potency is the fitted concentration of half-maximal effect)
How it was run: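 HEK293 cells stably carrying UAS-beta-lactamase reporter, 2,000/well, given compounds plus R1881 agonist and incubated 16 h at 37C. LiveBLAzer B/G FRET substrate then added for 2 h at room temperature before fluorescence reading.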

[8] = target: Androgen receptor (Homo sapiens) (UniProt P10275); test: qHTS assay to identify small molecule agonists of the androgen receptor (AR) signaling pathway (AID 743036; active = well fitted activation curve with a large enough effect in the signal ratio in the repeat runs, with a control signal flat, not every such curve was filed as active; the % refers to the signal ratio)
How it was run: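 Quantitative HTS of the Tox21 10K library in HEK293 cells bearing a stably integrated UAS-controlled beta-lactamase reporter. Compound exposure lasted 16 h at 37C. Reporter activity was detected by FRET substrate fluorescence after 2 h at room temperature.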

[9] = target: Androgen receptor (Homo sapiens) (UniProt P10275); test: qHTS assay to identify small molecule agonists of the androgen receptor (AR) signaling pathway using the MDA cell line (AID 743040; note: nearly all actives have a fitted effect of over 20% in size; note: potency is the fitted concentration of half-maximal effect)
How it was run: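 After a 5 h incubation at 37C and 0% CO2, MDA-kb2 reporter cells were dosed with compounds in DMSO and kept 16 h under the same conditions. Luciferase activity was then read as luminescence with ONE-Glo.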

[10] = target: Androgen receptor (Homo sapiens) (UniProt P10275); test: qHTS assay to identify small molecule antagonists of the androgen receptor (AR) signaling pathway using the MDA cell line (AID 743042; note: nearly all actives have a fitted effect of over 55% in size)
How it was run: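 Antagonist mode: compounds plus R1881 agonist added to MDA-kb2 AR-luc cells, incubated 16 h at 37C. Luciferase reporter luminescence quantified, with multiplexed CellTiter-Fluor readout for cell viability.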

Measured: Potency

Androgen receptor (Homo sapiens), sequence (P10275 whole entry, looked up): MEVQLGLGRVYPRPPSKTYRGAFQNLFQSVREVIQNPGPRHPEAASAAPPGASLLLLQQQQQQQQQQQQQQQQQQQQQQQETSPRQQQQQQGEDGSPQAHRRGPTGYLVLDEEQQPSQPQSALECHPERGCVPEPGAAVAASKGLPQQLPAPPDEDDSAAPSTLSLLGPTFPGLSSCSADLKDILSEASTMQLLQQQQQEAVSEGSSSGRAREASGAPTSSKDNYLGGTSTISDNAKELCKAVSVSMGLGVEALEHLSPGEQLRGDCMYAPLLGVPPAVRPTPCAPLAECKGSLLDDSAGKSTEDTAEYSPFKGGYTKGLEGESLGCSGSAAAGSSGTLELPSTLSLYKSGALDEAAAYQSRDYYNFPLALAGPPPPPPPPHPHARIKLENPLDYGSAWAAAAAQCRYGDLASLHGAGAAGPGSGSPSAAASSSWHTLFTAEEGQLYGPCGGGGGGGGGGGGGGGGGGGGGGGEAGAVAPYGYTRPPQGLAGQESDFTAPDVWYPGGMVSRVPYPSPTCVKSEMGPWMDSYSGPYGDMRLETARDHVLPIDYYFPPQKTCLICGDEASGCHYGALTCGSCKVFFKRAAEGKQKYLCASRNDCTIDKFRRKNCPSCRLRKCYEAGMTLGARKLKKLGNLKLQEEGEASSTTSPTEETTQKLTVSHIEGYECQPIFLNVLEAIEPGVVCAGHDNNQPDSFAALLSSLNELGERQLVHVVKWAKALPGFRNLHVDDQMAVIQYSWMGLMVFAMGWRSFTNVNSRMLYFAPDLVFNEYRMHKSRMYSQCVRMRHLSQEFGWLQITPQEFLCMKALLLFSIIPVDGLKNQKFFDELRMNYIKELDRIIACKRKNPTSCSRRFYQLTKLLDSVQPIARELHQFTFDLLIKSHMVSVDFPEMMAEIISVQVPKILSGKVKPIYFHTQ

O.O=C([O-])CC([S-])C(=O)[O-].[Au+].[Na+].[Na+] (configuration not stated)
inactive: [1] | [2] | [3] | [4] | [5]

COc1ccc(CCNC[C@H](O)c2ccc(O)cc2)cc1OC
inactive: [1] | [2] | [3] | [4] | [5]

CC(C)(C)C(=O)OCOC(=O)[C@@H]1N2C(=O)[C@@H](N=CN3CCCCCC3)[C@H]2SC1(C)C
inactive: [1] | [2] | [3] | [4] | [5]

CCC(=O)OCC(=O)[C@@]1(OC(=O)CC)[C@@H](C)C[C@H]2[C@@H]3CCC4=CC(=O)C=C[C@]4(C)[C@@]3(F)[C@@H](O)C[C@@]21C
inactive: [1] | [5]
active: [2] 13.3 µM | [3] 29.8 µM | [4] 23.7 µM

NCc1ccccc1CC(=O)N[C@@H]1C(=O)N2C(C(=O)O)=C(CSc3nnnn3CC(=O)O)CS[C@H]12
inactive: [1] | [2] | [3] | [4] | [5]

C=CCCCCCCCCC(=O)OC
inactive: [1] | [2] | [3] | [6] | [5]

C[C@]12C=CC(=O)N[C@@H]1CC[C@@H]1[C@@H]2CC[C@]2(C)[C@@H](C(=O)Nc3cc(C(F)(F)F)ccc3C(F)(F)F)CC[C@@H]12
active: [2] 4.22 µM | [4] 2.66 µM
inactive: [1] | [6]

CCc1ccc(S(=O)(=O)O)cc1
not listed: [3]
inactive: all other assays above

CC(=O)[C@]1(O)Cc2c(O)c3c(c(O)c2[C@@H](O[C@H]2C[C@H](N)[C@H](O)[C@H](C)O2)C1)C(=O)c1c(O)cccc1C3=O
active: [1] 3.01 µM | [2] 18.8 nM and 21.1 nM | [3] 0.0188 µM | [5] 11.9 µM

CC(C)[C@@H]1CC[C@@H](C)C[C@H]1OC(=O)c1ccccc1O
not listed: [3] | [7]
inactive: all other assays above

C/C1=C2N=C(/C=C3N=C(/C(C)=C4\[N-][C@@](C)([C@@H]5N=C1[C@](C)(CCC(=O)NCC(C)OP(=O)(O)O[C@H]1[C@@H](O)[C@@H](n6cnc7cc(C)c(C)cc76)O[C@@H]1CO)[C@H]5CC(N)=O)[C@@](C)(CC(N)=O)[C@@H]4CCC(N)=O)[C@@](C)(CC(N)=O)[C@@H]\3CCC(N)=O)C(C)(C)[C@@H]/2CCC(N)=O.CC(=O)O.[Co] (some centres not stated)
inactive: [1] | [2] | [3] | [6]

CC(=O)O[C@]1(C(C)=O)CC[C@H]2[C@@H]3CCC4=CC(=O)CC[C@]4(C)[C@@]3(F)[C@@H](O)C[C@@]21C
active: [7] 8.49 µM | [9] 0.0531 µM
not listed: [3]
inactive: all other assays above

CC[C@H](C)CCCCC(=O)N[C@@H](CCN)C(=O)N[C@H](C(=O)N[C@@H](CCN)C(=O)N[C@H]1CCNC(=O)[C@H]([C@@H](C)O)NC(=O)[C@H](CCN)NC(=O)[C@H](CCN)NC(=O)[C@H](CC(C)C)NC(=O)[C@@H](CC(C)C)NC(=O)[C@H](CCN)NC1=O)[C@@H](C)O (X2-[Dab]T[Dab][Dab][Dab][dL]L[Dab][Dab]T; lactam 4-C)
inactive: [1] | [2] | [3] | [5]

C/C1=C2N=C(/C=C3N=C(/C(C)=C4\[N-]C(C(CC(N)=O)C4(C)CCC(=O)NCC(C)OP(=O)([O-])OC4C(CO)OC(n5cnc6cc(C)c(C)cc65)C4O)C4(C)N=C1C(CCC(N)=O)C4(C)CC(N)=O)C(CCC(N)=O)C\3(C)C)C(CCC(N)=O)C/2(C)CC(N)=O.[CH3-].[Co+3] (configuration not stated)
inactive: [1] | [2] | [3] | [6]
active: [5] 23.7 µM

O=C(NNCS(=O)(=O)O)c1ccncc1
inactive: [1] | [2] | [3] | [6] | [5]

COC(=O)[C@H]1[C@H]2C[C@@H]3c4[nH]c5cc(OC)ccc5c4CCN3C[C@H]2C[C@H](OC)[C@@H]1OC
inactive: [1] | [2] | [4] | [6]

C[C@@](Cc1ccc(O)c(O)c1)(NN)C(=O)O
inactive: [1] | [6] | [5]
active: [2] 29.8 µM | [3] 29.8 µM

O=C(O)CCC/C=C\C[C@@H]1[C@@H](/C=C/[C@@H](O)COc2cccc(C(F)(F)F)c2)[C@H](O)C[C@@H]1O
not listed: [3] | [8]
inactive: all other assays above

CC(=O)Nc1ccc(NC(=S)NC(=O)c2ccc(C(C)(C)C)cc2)cc1
active: [2] 2.66 µM | [3] 2.66 µM
inactive: [1] | [5]

CC(C)[C@H](N)C(=O)OCC(CO)OCn1cnc2c(=O)[nH]c(N)nc21 (some centres not stated)
inactive: [1] | [2] | [3] | [6] | [5]

CCCc1nc(C(C)(C)O)c(C(=O)OCc2oc(=O)oc2C)n1Cc1ccc(-c2ccccc2-c2nn[nH]n2)cc1
inactive: [1] | [2] | [3] | [6] | [5]

CC(CN1c2ccccc2Sc2ccc(S(=O)(=O)N(C)C)cc21)N(C)C (configuration not stated)
active: [2] 11.9 µM | [4] 18.8 µM
not listed: [3]
inactive: all other assays above
